High-throughput results deposited in PubChem by Buhrlage Lab, Dana-Farber Cancer Institute and Novartis Institutes for BioMedical Research (Cambridge, Mass).
A selection: hits, their analogues and other compounds. The true share with any hit is near 6.8%.
USP7 block: inhibitors of human USP7 deubiquitinase | Q93009 | purified USP7, Ub-rhodamine cleavage fluorescence | inhibition, % at 20 µM | 47,000 tested, 0.3% active
OTUD3 inh: blocks human OTUD3 ubiquitin-rhodamine cleavage | Q5T2D3 | purified OTUD3, Ub-rhodamine fluorescence, 2 h | inhibition, % at 25 µM | 47,000 tested, 0.7% active | AID 1645858
USP8 inh: human USP8 deubiquitinase inhibition | P40818 | purified USP8, Ub-rhodamine cleavage fluorescence, 30 min | inhibition, % at 20 µM | AID 1645853 | 47,000 tested, 4.2% active
Target sequence (P40818 whole entry, looked up): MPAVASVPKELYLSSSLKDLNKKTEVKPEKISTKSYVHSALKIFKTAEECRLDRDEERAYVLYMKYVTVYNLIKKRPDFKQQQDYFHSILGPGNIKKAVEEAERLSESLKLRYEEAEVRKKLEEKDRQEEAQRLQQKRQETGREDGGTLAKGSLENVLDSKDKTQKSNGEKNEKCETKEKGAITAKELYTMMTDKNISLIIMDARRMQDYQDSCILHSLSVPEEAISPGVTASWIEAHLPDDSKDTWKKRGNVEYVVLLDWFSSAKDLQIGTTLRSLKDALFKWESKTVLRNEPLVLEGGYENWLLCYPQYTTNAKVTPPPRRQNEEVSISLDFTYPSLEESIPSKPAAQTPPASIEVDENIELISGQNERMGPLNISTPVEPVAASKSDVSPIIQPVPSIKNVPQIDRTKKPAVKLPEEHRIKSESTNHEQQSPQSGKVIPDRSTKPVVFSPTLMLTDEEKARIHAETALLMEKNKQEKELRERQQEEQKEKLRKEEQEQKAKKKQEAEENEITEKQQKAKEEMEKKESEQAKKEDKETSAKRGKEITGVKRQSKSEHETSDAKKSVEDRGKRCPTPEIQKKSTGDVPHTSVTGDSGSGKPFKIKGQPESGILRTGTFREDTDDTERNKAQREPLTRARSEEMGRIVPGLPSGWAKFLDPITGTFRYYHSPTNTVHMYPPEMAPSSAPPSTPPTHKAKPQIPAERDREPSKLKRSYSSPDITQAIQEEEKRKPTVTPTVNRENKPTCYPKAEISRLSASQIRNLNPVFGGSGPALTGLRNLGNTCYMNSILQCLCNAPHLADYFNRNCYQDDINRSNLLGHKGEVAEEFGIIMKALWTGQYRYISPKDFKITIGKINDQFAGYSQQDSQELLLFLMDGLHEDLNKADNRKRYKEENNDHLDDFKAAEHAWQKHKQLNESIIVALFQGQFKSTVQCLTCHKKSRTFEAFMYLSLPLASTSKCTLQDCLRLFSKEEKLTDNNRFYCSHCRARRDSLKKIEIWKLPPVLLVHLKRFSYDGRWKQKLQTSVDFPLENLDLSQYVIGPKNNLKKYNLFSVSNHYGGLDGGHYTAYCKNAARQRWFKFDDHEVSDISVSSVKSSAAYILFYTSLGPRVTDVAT
UCHL1 block: blocks human UCHL1 ubiquitin-rhodamine cleavage | P09936 | purified UCHL1, Ub-rhodamine cleavage fluorescence | inhibition, % at 20 µM | 47,000 tested, 0.2% active | AID 1645859
USP28 block: inhibitors of human USP28 deubiquitinase; inhibition, % at 25 µM; AID 1645857; purified USP28, Ub-rhodamine cleavage fluorescence, 30 min; Q96RU2; 47,000 tested, 3% active
USP10 block: inhibitors of human USP10 deubiquitinase; inhibition, % at 20 µM; Q14694; 47,000 tested, 1.1% active; purified USP10, Ub-rhodamine fluorescence, 60 min
* marks the source's active call; other numbers are inactive results; . = not tested or not shown. Cut-off read from the data, not from the text of the source: active = inhibition above about 30%; inactive = the rest.

SMILES | USP7 block | OTUD3 inh | USP8 inh | UCHL1 block | USP28 block | USP10 block
COc1cccc(-c2cc(CC(=O)Nc3ccc(C(N)=O)cc3)no2)c1 | 3 | -9 | 40* | -8 | 18 | 4
COc1cccc(OCC(O)CNc2ccc(Cl)cc2)c1 (centres undefined) | -80 | -3 | 37* | 2 | -8 | 3
COc1ccc(-c2cc(-c3nnc4n3CCCCC4)n(-c3ccccc3)n2)cc1 | -6 | 8 | 16 | 6 | 60* | 3
CC(C)C[C@@H]1OC(=O)[C@H](C)NC(=O)[C@H](C(C)(C)O)OC(=O)[C@H](C)N(C)C(=O)[C@@H](C)NC(=O)[C@@H](Cc2ccccc2)N(C)C1=O | -12 | -30 | -69 | -10 | -56 | -10
CCn1c(CN2CCCC(c3nc(-c4cccnc4)n[nH]3)C2)nc2ccccc21 (centres undefined) | -1 | -6 | -170 | -6 | 71* | -4
COc1ccc(C(=O)NCc2noc(C3CCCCC3)n2)cc1C#N | -10 | 0 | -52 | 0 | 42* | 0
O=C(CSc1nc(C2CC2)n(-c2ccccc2)n1)Nc1ccc2[nH]c(=O)[nH]c2c1 | 2 | -5 | -45 | 3 | 15 | 0
COc1ccc(C)cc1NC(=O)Nc1nnc(CC(=O)NCc2ccccc2)s1 | 14 | 2 | 38* | 3 | -1 | 19
CCc1noc(-c2csc(C(=O)NCc3ccc(F)cc3)n2)n1 | -5 | 0 | 5 | 0 | 5 | -3
CC(C)(C)c1ccc(/C=C/C(=O)Nc2ccc3c(c2)OCCO3)cc1 | 11 | -3 | -9 | 7 | 34* | 8
Cc1ccc2[nH]c(=O)c(CN(CC3COCCO3)C(=O)Nc3cccc(Cl)c3)cc2c1 (centres undefined) | 8 | 11 | 11 | 11 | 7 | 11
C[C@]1(O)CO[C@@H](c2ccc(F)cc2)C[C@@H]1n1cnc2c(N)ncnc21 | 0 | 3 | -2 | -2 | 2 | -2
Cc1cc(C(F)(F)F)n(-c2ccc(NC(=O)Nc3cccc(C(F)(F)F)c3)cc2)n1 | 5 | 31* | 15 | 6 | 43* | 30*
Cc1ccccc1NC(=NS(=O)(=O)c1ccccc1)c1ccc(Cl)cc1 | 2 | 4 | -16 | 2 | 44* | 14
CC(=O)N1CCCC[C@@H]2[C@H]1CCN2Cc1cn[nH]c1-c1ccccc1 | -4 | -2 | -37 | -6 | -26 | -8
Cc1sc(NC(=O)Cn2nnc3ccccc3c2=O)nc1-c1ccc2c(c1)CCN2C(=O)C(C)C | 11 | 2 | 14 | 2 | . | 13
CCS(=O)(=O)N1Cc2ccccc2CC1C(=O)Nc1nc(-c2ccccc2)c(C)s1 (centres undefined) | 6 | -24 | 46* | 4 | -7 | 0
CCc1ccc(NC(=O)CSc2nnc(-c3ccncc3)n2Cc2ccccc2)cc1 | -29 | -6 | -2 | 1 | 4 | -5
COc1ccc(CNC(=O)c2cccn2-c2ncc(C(F)(F)F)cc2Cl)cc1 | -4 | 6 | 6 | 3 | 11 | 2
O=C(NCc1ccccn1)c1ccc(-c2ccc(N3CCSCC3)nc2)cc1 | 4 | 9 | 2 | 6 | 33* | 0
COc1ccc(N(C)C(=O)c2cc3c(=O)n(C)c4ccccc4n3n2)cc1 | -5 | -9 | 82* | 1 | 3 | -5
CCOC(=O)c1c(C)oc2nc(CSc3ccccc3)[nH]c(=O)c12 | -2 | -2 | -7 | -2 | 61* | -2
COC(=O)CC1CC23OC2(C(=O)c2c(O)cccc2C3=O)C(C)O1 (centres undefined) | -69 | 11 | -4 | 11 | 25 | -6
CC1CCN(c2cc(-n3cnc(C(=O)N4CCCCC4)c3)ncn2)CC1 | -10 | 1 | 0 | 1 | 51* | 0
COc1cccc(NC(=O)Cn2cc(C(=O)c3ccc(C)cc3)c(=O)c3cc(Cl)ccc32)c1 | 35* | 0 | 73* | 13 | 19 | 43*
SMILES | USP7 block | OTUD3 inh | USP8 inh | UCHL1 block | USP28 block | USP10 block
COc1ccc(C(=O)Nc2cc(F)c3nc(N4CCOCC4)ccc3c2)c(OC)c1 | -16 | -13 | 78* | 6 | 0 | -11
COc1cccc(-n2cc(-c3nc(-c4cccnc4)no3)c3ccccc3c2=O)c1 | 7 | 14 | 23 | 5 | 15 | 2
O=C(/C=C/c1ccc2c(c1)OCO2)Nc1nc2n(n1)C(c1ccccc1)CC(=O)N2 (centres undefined) | 6 | -3 | 62* | -1 | -14 | 22
COc1ccc(-c2noc(C3CCCN3C(=O)Nc3ccccc3Cl)n2)cc1 (centres undefined) | 3 | 12 | 7 | 4 | 14 | 4
COc1ccc(OCC(=O)Nc2nc(-c3ccc(OC)c(OC)c3)ns2)cc1 | 2 | -22 | -1 | 2 | -12 | 0
O=C(NC1CCCC1)C1CCCN(S(=O)(=O)N2CCCCC2)C1 (centres undefined) | 5 | 4 | 15 | 4 | 5 | -1
CC(=O)c1cccc(NC(=O)c2cnc(NCc3ccccc3F)nc2C)c1 | -16 | -9 | -33 | -3 | 8 | 4
O=C(Nc1ccc(Cl)cc1)Nc1cccn2ncnc12 | 4 | 7 | 9 | 5 | 39* | 0
Cc1ccc(C(=O)c2cn(CC(=O)Nc3ccc(C(C)C)cc3)c3ccc(C)cc3c2=O)cc1 | -1 | -7 | -1 | -6 | . | -2
NC(=O)c1ccc2c(c1)CCN2C(=O)C1CCCC1 | -1 | 7 | 13 | 0 | 14 | 2
O=C1CC(C(=O)Nc2ccc(F)cc2)n2nc(SCc3ccccc3)nc2N1 (centres undefined) | 8 | 13 | 12 | 1 | 28 | 9
CCCCn1c(=O)c(CCC(=O)OCC(=O)Nc2ccc3c(c2)OCCO3)nc2ccccc21 | 0 | 0 | -3 | 1 | 62* | 0
COc1cc2c(cc1OC)-c1cc(Oc3ccccc3F)nc(=O)n1CC2 | -5 | -86 | 1 | -3 | -152 | -3
CC(=O)N1CC2(CCN(C(=O)c3ccccn3)CC2)Nc2ccccc21 | 4 | -2 | -4 | 1 | 0 | -1
Cc1c(C(=O)NCCCN2CCOCC2)oc2ccc3c(c12)C(=O)CC(C)(c1ccc(Cl)cc1)O3 (centres undefined) | 6 | 4 | 0 | 6 | 42* | 4
CN1CCCn2nc(C3CCN(C(=O)Nc4ccc(F)cc4)CC3)cc2C1=O | -2 | -4 | 2 | -1 | -3 | -2
Cc1cnc(NC(=O)c2cc3cc(Cl)ccc3o2)s1 | 7 | 7 | 46* | 1 | 3 | 7
COc1cc([C@@H]2c3cc4c(cc3[C@H](O)[C@H]3COC(=O)[C@@H]23)OCO4)cc(OC)c1OC | 6 | 9 | 2 | 5 | 35* | 8
CCN1CCN(c2cc(C)c3cc(NC(=O)c4cncc(Br)c4)ccc3n2)CC1 | 3 | -11 | -6 | 4 | 21 | -3
O=C(Nc1cc(Cl)ccc1-n1cncn1)c1ccc(S(=O)(=O)N2CCCC2)cc1 | -54 | 9 | -1 | 2 | 18 | -1
Cc1cc(C)n(CC(=O)N2N=CCC2(O)C(F)(F)F)n1 (centres undefined) | 1 | 9 | 37* | 1 | 4 | 0
